CHX counter = counter-screen for Shiga toxin inhibitors: cycloheximide protein synthesis inhibition | cell reporter, cycloheximide protein synthesis inhibition counterscreen | max response, % | 300,000 compounds, 12% hits; in the data active means max response mostly above about 13%, no sharp cut-off; inactive means mostly below about 14%; further: read at 38.3 µM for the half of the compounds with a filed dose; 0% is about no effect
FBPA Giardia inh = inhibitors of Giardia lamblia fructose-1,6-bisphosphate aldolase; A8B2U2; purified Giardia FBPA; Potency, µM (top dose mostly 59.6 µM), without a hit: top-dose activity, negative = inhibition, most hits filed as inhibitors; 290,000 compounds, 0.71% hits; AID 2451; further: potency means the concentration at half of the fitted maximal effect; on the % scale 0 is the no-effect control and ±100 the full control effect; nearly all actives have a fitted effect of over 55% in size
Target sequence (A8B2U2 whole entry, looked up): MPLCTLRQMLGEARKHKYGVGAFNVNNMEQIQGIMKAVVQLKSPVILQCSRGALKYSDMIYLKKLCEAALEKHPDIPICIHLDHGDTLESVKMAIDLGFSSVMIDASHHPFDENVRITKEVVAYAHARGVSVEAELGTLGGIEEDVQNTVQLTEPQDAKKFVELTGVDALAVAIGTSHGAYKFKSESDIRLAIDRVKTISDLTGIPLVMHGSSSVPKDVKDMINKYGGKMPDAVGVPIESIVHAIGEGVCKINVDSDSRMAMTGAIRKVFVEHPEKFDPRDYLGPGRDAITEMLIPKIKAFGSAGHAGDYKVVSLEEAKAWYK
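40 nM FBPA preincubated 10 min at RT with compound (up to 57.5 uM final), then substrate plus GAPDH/TPI/NAD/arsenate coupling and diaphorase/resazurin added. Fluorescence read after 20 min at RT, 525/598 nm.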
Sm TGR block = S. mansoni TGR enzyme inhibition | Q962Y6 | purified TGR, DTNB reduction, TNB absorbance 405 nm | Potency, µM (top dose mostly 114 µM), inactives show at the top dose activity change, negative = inhibition, most hits filed as inhibitors | 360,000 compounds, 3% hits | AID 485364; further: potency means the concentration at half of the fitted maximal effect; on the % scale 0 is the no-effect control and ±100 the full control effect; nearly all actives have a fitted effect of over 60% in size
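Kinetic colorimetric format: TGR-catalysed, NADPH-driven DTNB reduction monitored via TNB absorbance. Enzyme dispensed at 20 nM; compound exposure 15 min at room temperature before reaction start.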
Tb PYK inh = inhibitors of Trypanosoma brucei pyruvate kinase | AID 624173 | Potency, µM (series often up to 76.8 µM), without a hit: at the highest dose activity, negative = inhibition, hits mostly inhibitors | TbPYK enzyme, Kinase-Glo Plus ATP luminescence, 45 min | 410,000 compounds, 0.12% hits; further: potency means the concentration at half of the fitted maximal effect; on the % scale 0 is the no-effect control and ±100 the full control effect; nearly all actives have a fitted effect of over 50% in size
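Assay buffer: 50 mM TEA pH 7.2, 100 mM KCl, 10 mM MgCl2, 0.05% BSA, 0.01% Tween-20. Pyruvate kinase from T. brucei plus substrate met compound, then ADP (130 uM final). Luminescence was read post 45 min RT.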
Shiga inhibitor = inhibitors of Shiga toxin in Vero cells | Vero cells, Shiga toxin protein synthesis inhibition reporter | 290,000 compounds, 9.2% hits | AID 2315 | inhibition, % at 38.7 µM; in the data active means inhibition mostly above about 28%, no sharp cut-off; inactive means mostly below about 43%; further: 0% is about no effect
LmPK inhibitor = LmPK (Leishmania mexicana) enzyme inhibition | Q27686 | purified LmPK, Kinase-Glo ATP luminescence, 1 h | Potency, µM (series often up to 57.5 µM), for the others: at the highest dose activity change, negative = inhibition, most hits filed as inhibitors | 290,000 compounds, 0.37% hits; further: potency means the concentration at half of the fitted maximal effect; on the % scale 0 is the no-effect control and ±100 the full control effect
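Purified LmPK (0.1 nM) converted ADP (0.1 mM) to ATP with PEP (0.5 mM) in imidazole buffer pH 7.2 with KCl and MgCl2, 1 h at room temperature. ATP was read by Kinase-Glo luminescence; data normalized to uninhibited and no-enzyme controls.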
* hit, by the source's call; ? = inconclusive; · = no result given; ! = a repeat was not active; [ ] = remark or other dose. Only a selection was taken, and hits are over-represented in it overall. Unless noted, the call rests on the fitted dose curve; in most records, active means well fitted curve in the direction sought with a large enough effect; inconclusive means small, poorly fitted or top-dose-only effect, or another doubt; inactive means no such curve, though single readings can be large; an effect the other way counts as inactive or inconclusive.

SMILES | CHX counter | FBPA Giardia inh | Sm TGR block | Tb PYK inh | Shiga inhibitor | LmPK inhibitor
O=C(NNc1c(F)c(F)cc(F)c1F)c1cc2ccccc2oc1=O | 50.3* | 0.8% | 65.4% | 3.6% | 111.9* | -2.6%
O=C(CCc1nc(-c2ccccc2)no1)NCc1ccco1 | 12.3 | 0.8% | 44.7µM* | -15.4% | 15.9 | 3.9%
CCOc1cc(/C=N/NC(=O)c2cccnc2)ccc1O | 9.0 | 1.0% | 8.6% | 4.7% | 41.9 | -2.3%
CCCn1c(O)c(N=NC(=O)c2ccco2)c2ccccc21 | 7.9 | ? | -5.9% | 0.6% | 52.8* | -4.3%
CCOC(=O)c1ccc(-n2c(CN3CCN(CCO)CC3)nc3ccc([N+](=O)[O-])cc3c2=O)cc1 | 11.0 | -6.2% | 35.5µM* | 1.6% | 16.6 | -1.2%
C[n+]1cc2c3c(ccc2c2ccc4cc5c(cc4c21)OCO5)OCO3 | -15.4 | 6.29µM*! | · | -15.3% | -37.4 | ·
CCOC(=O)C1(Cc2ccc(OC)cc2)CCN(C(=O)CN2CCCCC2=O)CC1 | 16.7* | 4.9% | -3.4% | -0.1% | 25.6* | -2.3%
COC(=O)CNC(=O)[C@@]1(C)C=C[C@@H](Cc2ccccc2)N1C(C)=O | · | 0.6% | · | · | · | ·
CC(=O)Oc1cccc(C)c1 | 75.3*! | 6.1% | · | 0.2% | 182.6*! | ·
Cc1cccc(C(=O)NCC(=O)N2CCN(S(=O)(=O)c3ccccc3)CC2)c1 | · | · | -11.3% | 0.1% | · | ·
O=C(CSc1nccn1-c1ncc(C(F)(F)F)cc1Cl)c1ccc(Br)cc1 | 30.6* | -14.0% | 4.1% | -19.7% | 102.3 | -2.0%
Cc1ccc(/C=C/C(=O)Nc2ccccc2C(N)=O)o1 | · | · | 22.4µM* | ? | · | ·
Cc1cccc(CNCCc2c[nH]c3ccccc23)c1 | -6.0 | -4.8% | ? | -0.1% | -16.2 | -7.2%
O=C(Cn1c(=O)n(-c2ccc(Cl)cc2)c(=O)c2c3c(sc21)CCC3)c1ccc(F)cc1 | · | · | 7.4% | -1.6% | · | ·
CC1(C)CC(N2CCOCC2)=CC(=[N+]2CCOCC2)C1 | -2.3 | -6.1% | 44.7µM* | -0.5% | -3.6 | 8.4%
CC(C)(C)C(=O)NC(=S)Nc1ccc(Cc2ccncc2)cc1 | -0.4 | -2.9% | ? | 0.2% | -8.9 | 2.7%
C[n+]1cc[nH]c1SCC(=O)c1ccc(Cl)cc1 | 31.1* | -13.0% | · | -14.5% | 63.4 | ?
Cc1cccc(S(=O)(=O)Nc2cccc(-c3cn4ccsc4n3)c2)c1 | 8.0 | 8.2% | 0.0% | -2.0% | 5.1 | 1.7%
COc1ccc(NC(=O)C(NC(=O)c2ccc(C)cc2)c2ccccc2)cc1 (configuration not stated) | 24.8* | 0.8% | 2.7% | 1.7% | 48.9* | 0.0%
CC(=O)Nc1ccc(S(=O)(=O)Nc2cc(-c3cn4ccccc4n3)ccc2C)cc1 | · | · | 2.6% | 2.7% | · | ·
Cc1[nH]c2ccccc2c1/C=C(\C#N)C(=O)NC1CC1 | 55.1* | -2.9% | -2.6% | -0.8% | 129.2* | -4.3%
COc1cc(-c2nc3ccccn3c2/N=C/c2ccccc2)ccc1O | 2.8 | -8.9% | -10.0% | 0.3% | 19.1 | -0.5%
CCN(C(=O)C1CCN(c2nc(-c3ccc(OC)cc3)no2)CC1)c1ccccc1 | -2.5 | -4.1% | 11.1% | -0.3% | -1.4 | 0.6%
O=C(Nc1ccc(N2CCCCC2)c(S(=O)(=O)Nc2ccccc2Cl)c1)c1cccnc1 | · | · | · | -7.6% | · | ·
CC(=O)c1cccc(NC(=S)NC2CCCCC2)c1 | -2.6 | -1.7% | -27.6% | 2.2% | 6.3 | 2.3%
SMILES | CHX counter | FBPA Giardia inh | Sm TGR block | Tb PYK inh | Shiga inhibitor | LmPK inhibitor
O=c1c(Cl)c(N2CCOCC2)cnn1-c1nc2ccccc2[nH]1 | 24.2* | 1.3% | -19.2% | -9.6% | 73.4* | ?
O=C(OCC(=O)C12CC3CC(CC(C3)C1)C2)c1ccccn1 | 12.5 | · | 7.0% | 2.7% | -10.0 | 0.1%
COc1ccc(/C=C/c2cc(C(=O)O)c3ccccc3n2)cc1 | 14.6* | -24.7% | -1.7% | -10.0% | -12.5 | 11.2µM*
CC(O)(c1ccncc1)c1nc(-c2cccc(C(F)(F)F)c2)cs1 (configuration not stated) | · | · | · | -6.5% | · | ·
Cc1ccc(Nc2nc(N)nc(CSCCO)n2)cc1 | 31.1* | -6.2% | -28.9% | 1.1% | 59.9* | -7.1%
COc1ccc(C(=O)Nc2nc(C)c(C)s2)cc1OC | 55.0* | -0.3% | 28.0% | -9.2% | 95.7* | -7.3%
Cc1sc2nc(C)n(/N=C/N(C)C)c(=O)c2c1C | 7.0 | 12.1% | 9.1% | 2.1% | -4.4 | -2.7%
Cc1ccc(NC(=O)c2cc(N3C(=O)C=CC3=O)ccc2N2CCOCC2)cc1Cl | -5.5 | -12.5% | 0.708µM* | 0.0% | -9.4 | 18.3%
CCCCc1nc2cc(C(=O)N3CCN(c4nc(C)cnc4C)CC3)ccc2o1 | 47.4* | · | -21.6% | -4.3% | 70.5* | -8.5%
Cc1ccn2cc(-c3cccc(S(=O)(=O)N4CCCCC4)c3)nc2c1 | 20.6* | · | 7.9% | -6.3% | 22.1 | -4.5%
Cc1ccc2c(c1)-c1onc(C(=O)N3CCN(c4cccc(C)c4C)CC3)c1CO2 | · | · | 0.9% | -2.0% | · | ·
N#Cc1ccccc1OCC(=O)NCC(c1ccc(F)cc1)N1CCOCC1 (configuration not stated) | · | · | -1.8% | -3.4% | · | ·
COc1ccc(C(CNC(=O)c2cc(S(=O)(=O)N3CCN(c4ccccc4)CC3)ccc2Cl)N(C)C)cc1 (configuration not stated) | · | · | · | -5.5% | · | ·
O=Nc1c(-c2c(O)[nH]c3cc(Br)ccc23)[nH]c2ccccc12 | 29.8* | -29.6% | -11.6% | -7.3% | 29.8* | -27.9%
COc1ccc(C(=O)NNC(=S)Nc2ccccc2)cc1 | 40.5* | 0.9% | 11.3% | -18.1% | 58.2 | -11.2%
CCn1ccc(C(=O)NC2CCCC2)n1 | 1.6 | · | 1.8% | 5.6% | 14.5 | 0.8%
CCN(CC)S(=O)(=O)c1cccc(C(=O)Nc2cc3oc4ccccc4c3cc2OC)c1 | -3.6 | 3.5% | -9.8% | 20.8% | -1.0 | 1.6%
C/C(=N\NC(=S)Nc1ccc(C(C)C)cc1)c1ccc2c(c1)OCO2 | 10.7 | 2.2% | -3.1% | -12.7% | 35.3* | 0.2%

High-throughput results: PubChem BioAssay, National Center for Advancing Translational Sciences (NCATS)
